From PubChem BioAssay (NCI)
“And” between values parts separate entries of the source, which are not always exact repeats. Identical values can stand only once. About 79,000 compounds went through this panel and 15% of them were active in at least one assay; those are over-represented in the sample as a whole. The source made the active and inactive calls. No stated cut-off is given here; in the data, active means growth inhibition above about 70%; inactive means the rest. Where a SMILES comes first, the peptide text is derived from it. The star is where a group is joined. Boc = CC(C)(C)OC(=O)*; OBn = c1ccc(CO*)cc1

Assay: NCI Yeast Anticancer Drug Screen. Data for the rad50 strain (AID 155);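 further: 0% = growth of vehicle-only cultures of the same strain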
Settings: S. cerevisiae rad50 strain growth inhibition, stronger effect = higher value; at 50.0 µM unless noted
Outline: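 DNA repair mutant yeast, compound exposure, growth read-out; inhibition is taken relative to vehicle.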
In the case of Cn1c2c(c3ccccc31)CCN(CCCCN1CCN(c3ccccc3)CC1)C2=O, the growth inhibition is reported as 3.8% (inactive).
For Cc1ccc(S(=O)(=O)C2OC(CO)C(O)C(O)C2O)cc1 (stereo not given), the growth inhibition was -11.5% (inactive).
For CC(C)CC(NC(=O)C(Cc1ccccc1)NC(=O)C(Cc1ccccc1)NC(=O)OC(C)(C)C)C(=O)OCc1ccccc1 (stereo not drawn) (Boc-Phe-Phe-Leu-OBn; configuration not given here), the growth inhibition was -3.15% (inactive).
For CC1CC(C)OC(C(Br)CBr)O1 (stereo not given), the growth inhibition was 5.05% (inactive).
For CCN(CC)CC(=O)Nc1ccc2c(c1)C(=O)c1ccc(NC(=O)CN(CC)CC)cc1C2=O, the growth inhibition was 22.1% (inactive).
In the case of CN(C)Cc1ccccc1CC1(O)CCCC1, the growth inhibition is reported as 19.6% (inactive).
For Cc1cccc(C)c1I, the growth inhibition was -35% (inactive).
With CCOCNC(=O)NCC(F)(F)C(F)(F)C(F)(F)C(F)(F)C(F)(F)C(F)(F)C(F)(F)F the growth inhibition was -1.55% (inactive).
With O=C1OC(c2ccccc2)=N/C1=C\c1ccccc1 the growth inhibition was -24% (inactive) and 23.1% (inactive).
For CS(C)=NC(=Nc1ccccc1)c1ccccc1, the growth inhibition was 6.9% (inactive).
With CCOC(=O)/C(=C\c1ccccc1)c1ccccc1 the growth inhibition was 7.15% (inactive).
For CCN(CC)C(=O)c1cc(OC)c(C(=O)N(CC)CC)cc1OC, the growth inhibition was -21.9% (inactive).
With Cc1cc2nncn2c2ccccc12 the growth inhibition was 9.15% (inactive).
For CC1=NN(C(=O)Cc2ccccc2)C(=O)/C1=C\c1ccc(O)cc1, the growth inhibition was -18.9% (inactive).
With c1ccc(NN=Nc2ncnc3nc[nH]c23)cc1 the growth inhibition was 3.35% (inactive).
In the case of O=C(/C=C/c1ccc(OCc2ccccc2)cc1)c1cccc([N+](=O)[O-])c1, the growth inhibition is reported as 4.7% (inactive).
With CCCCOC(=O)c1cccc(C)c1 the growth inhibition was -3% (inactive).
In the case of CCSC(SCC)=C1C(=O)N(c2ccccc2)N=C1C, the growth inhibition is reported as -6.75% (inactive).
For O=C1OC(c2ccccc2)=N/C1=C/C=C/c1ccco1, the growth inhibition was -10.9% (inactive).
For Nc1nc(N)c2ncn(Cc3ccccc3)c2n1, the growth inhibition was -41.2% (inactive).
In the case of Nc1ncnc(N)c1NC(=O)c1ccc2ccccc2c1, the growth inhibition is reported as 8.95% (inactive).
For COc1ccc(C2=C(Cl)c3cc(OC)c(OC)cc3C2Cl)cc1 (stereo not given), the growth inhibition was 14.8% (inactive).
For O=C(c1ccccc1)C1CC1C(=O)c1ccccc1 (stereo not given), the growth inhibition was -3.55% (inactive).
For CCOc1ccc(N2C(=O)/C(=C/c3ccc(N(CCC#N)CCC#N)cc3)N=C2c2cc([N+](=O)[O-])ccc2Cl)cc1, the growth inhibition was 5.85% (inactive).
With N#CCc1cccc(Cl)c1Cl (tested in a mixture with another compound) the growth inhibition was 6.8% (inactive).
For Nc1c(I)cc(I)c(C(=O)O)c1I, the growth inhibition was -44% (inactive).
With CC(C)(C)[Si](C)(C)OCC1OC(n2cnc3c(=O)[nH]cnc32)CC1O (stereo not given) the growth inhibition was 0.35% (inactive).
In the case of CCCCCCCCCCCCCCCCCn1nnnc1N, the growth inhibition is reported as -8.3% (inactive).
In the case of CCC1(CC)C(=O)NN(C(=O)c2ccc(Cl)cc2)C1=O, the growth inhibition is reported as -4.9% (inactive).
With CCOC(=O)CSC#N the growth inhibition was -2.05% (inactive).
For O=C(O)c1ccc(C(=O)NCCCN(CCCCN(CCCNC(=O)c2ccc(C(=O)O)c(O)c2O)C(=O)c2ccc(C(=O)O)c(O)c2O)C(=O)c2ccc(C(=O)O)c(O)c2O)c(O)c1O, the growth inhibition was 11.2% (inactive).
With CCCCCCCCCCCC[N+](C)([O-])CCCCCC[N+](C)([O-])CCCCCCCCCCCC (stereo not given) the growth inhibition was 96.2% (active).
For CCOC(=O)c1[nH]c(-c2[nH]c(-c3[nH]c(-c4[nH]c(C(=O)OCC)c(C)c4C(=O)OCC)c(C(=O)OCC)c3C)c(C)c2C(=O)OCC)c(C(=O)OCC)c1C, the growth inhibition was -24.7% (inactive).
For O=c1cnn2c(n1)OC1C(O)C(CO)OC12 (stereo not given), the growth inhibition was 3.55% (inactive).
With N#Cc1c(-c2ccccc2Cl)c(-c2ccccc2Cl)nn(CCO)c1=O the growth inhibition was 16.9% (inactive).
For O=C(O)c1ccccc1SCCO, the growth inhibition was -1.95% (inactive).
In the case of Cc1ccc(S(=O)(=O)N/N=C/c2ccoc2)cc1, the growth inhibition is reported as -32.1% (inactive).
For COc1ccc(NC(=O)CC/C(CC(=O)c2ccco2)=N/NC(=O)C(N)=O)cc1, the growth inhibition was -4% (inactive).
With Cc1ncc(CN=Cc2ccc(Cl)cc2)c(N)n1 the growth inhibition was 9.8% (inactive).
For CCSCCC#N, the growth inhibition was 11.2% (inactive).
